Out of some 320,000 compounds screened, about 1,000 (0.31%) were called active.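 How the source made its calls: active means activation above the mean of all tested compounds plus 3 SD, cutoff set per screening run (cut at about 20% in these data); inactive means the rest.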 What follows is part of a selection rich in actives, with near analogues and random picks from the rest.

For this assay, the target named is Oxytocin receptor (Homo sapiens) (UniProt P30559). In words: human OXTR agonists, primary screen, fluorescence, CHO-OTR cells, Fluo-8 calcium (AID 2435).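 Further: peak over basal fluorescence ratio from a 100 s FLIPR kinetic read.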 To be noted: Fluo-8 calcium fluorescence, at 3 µM, hits give high values, normalized: DMSO 0%, oxytocin 100%.
Oxytocin receptor (Homo sapiens), sequence (P30559 whole entry, looked up): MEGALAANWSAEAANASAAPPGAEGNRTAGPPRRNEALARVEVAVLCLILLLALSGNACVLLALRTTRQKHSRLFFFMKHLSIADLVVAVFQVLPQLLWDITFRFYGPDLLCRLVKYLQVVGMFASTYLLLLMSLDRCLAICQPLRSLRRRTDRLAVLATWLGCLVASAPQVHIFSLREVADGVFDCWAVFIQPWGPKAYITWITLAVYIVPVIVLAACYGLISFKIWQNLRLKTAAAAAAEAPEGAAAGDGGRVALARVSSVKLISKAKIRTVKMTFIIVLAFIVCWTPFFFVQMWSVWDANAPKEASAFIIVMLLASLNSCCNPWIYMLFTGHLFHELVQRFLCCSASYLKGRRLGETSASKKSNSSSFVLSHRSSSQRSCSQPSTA
In the case of `O=C(/C=C(O)/C=C/c1ccc(O)cc1)/C=C/c1ccc(O)cc1`, the activation was 99.9% (active).
Regarding `CCCc1nc2ccccc2c(C(=O)OCc2nnc(-c3cc(OC)c(OC)c(OC)c3)o2)c1CC`, the activation was 0.34% (inactive).
In the case of `COc1ccc(/C=C2\SC(=S)N(CCC(=O)Nc3cccc(C(=O)O)c3)C2=O)cc1OC`, the activation was -0.74% (inactive).
The result for `FC(F)(F)c1cc(-c2ccco2)nc(NCc2ccc(Cl)cc2)n1` reads 0.65% (inactive); that for `CN(CCc1ccccc1)C(=O)c1cccc(NC(=O)Cc2ccc([N+](=O)[O-])cc2)c1`, 13.1% (inactive).
The result for `OCCN(Cc1ccccc1)Cc1ccc(Cl)cc1` reads -0.86% (inactive); that for `CN(C(=O)CN(CCO)CC(=O)N(C)C(C)(C)Cc1ccccc1)C(C)(C)Cc1ccccc1`, 50.2% (active); that for `CCOc1ccc(N(C(=O)c2snc(C(N)=O)c2N)C(C(=O)NCC2CCCO2)c2c[nH]c3ccccc23)cc1` (stereo unspecified), 1.87% (inactive).
With `O=C(NC1CC1)C1=C[C@H](c2c[nH]c3ccccc23)C[C@H](OCc2ccc(CO)cc2)O1`, the activation was -0.84% (inactive).
The result for `COc1cc(C(=O)NC2CCN(C)CC2)ccc1Nc1ncc2c(n1)N(C1CCC(O)CC1)CCC(=O)N2C` (stereo unspecified) reads 0.79% (inactive); that for `Cc1nc(CN2CCN(C(=O)CCc3nnc(Cc4c[nH]c5ccccc45)o3)CC2)cs1`, -0.27% (inactive).
The result for `C[C@@H]1O[C@@H](OC[C@H]2O[C@@H](Oc3c(-c4ccc(O)cc4)oc4cc(O)cc(O)c4c3=O)[C@H](O)[C@@H](O)[C@@H]2O)[C@H](O)[C@H](O)[C@H]1O` reads -0.01% (inactive); that for `O=C(c1ccco1)N1CCN(C(=O)C2CC(c3ccc(F)cc3)=NO2)CC1` (stereo unspecified), 38.1% (active).
The result for `Cn1cccc1C1(C(F)(F)F)NCCNC1=O` (stereo unspecified) reads 1.22% (inactive).
Regarding `CCOc1ccc(C2=CC(c3ccccc3)n3ncnc3N2)cc1` (stereo unspecified), the activation is -2.25% (inactive).
`Cc1ccc(S(=O)(=O)N(C)C)cc1NC(=O)C1Cc2ccccc2CN1C(=O)c1ccco1` (stereo unspecified): the activation was -0.61% (inactive).
The result for `CN(CC(=O)Nc1ccc(OC(F)(F)F)cc1)C(=O)C1CCC1` reads 3.13% (inactive); that for `O=C(c1ccco1)N1CCN(C(=O)C2CC(c3ccc(Cl)c(Cl)c3)=NO2)CC1` (stereo unspecified), 5.71% (inactive); that for `COc1cc(/C=C2/SC(=S)N(Cc3ccccc3)C2=O)cc(OC)c1O`, 23.8% (active).
With `CCN(CC)CCCNC(=O)CCc1ccccc1`, the activation is -0.47% (inactive).
On to `COc1ccc(N2C(=O)c3cccc4cccc(c34)C2=O)nn1`, for which the activation is -0.24% (inactive).
The value for `COc1cc(NC(=O)CN2C(=O)NC(C)(c3ccc(OC(F)F)cc3)C2=O)cc(OC)c1OC` (stereo unspecified) was 2.87% (inactive); that for `CCCN(CC(=O)Nc1ccccc1OC)C(=O)CCC(=O)c1ccc(F)cc1` was -2.01% (inactive).
The value for `Cc1cc(N2C(=O)C(O)=C(C(=O)c3ccc(C)o3)C2c2ccc(OCc3ccccc3)cc2)no1` (stereo unspecified) was 0.01% (inactive).
Take `COc1cc(OC)c(-n2c(C)cc(C=O)c2C)cc1Cl`: the activation was -0.29% (inactive).
On to `COc1cc(OC)c2ccc(=O)oc2c1C(CCN1CCN(c2ccccc2)CC1)c1ccc2c(c1)OCO2` (stereo unspecified), for which the activation was -1.49% (inactive).
The value for `Cc1cccc(CN2CCC(CNC(=O)Nc3ccc(F)c(Cl)c3)CC2)c1` was 28.2% (active).
As for `Cc1ccc(C(=O)NC(=S)Nc2ccccc2C)cc1`, the activation was -1.72% (inactive).
The value for `Cc1cc(C(=O)NC2CCN(Cc3ccccc3)CC2)n[nH]1` was 0.51% (inactive).
The result for `NS(=O)(=O)c1ccc(CNC(=O)c2cccc(S(=O)(=O)N3CCc4ccccc43)c2)cc1` reads -0.73% (inactive); that for `Cc1oc2nc(SCC(=O)Nc3ccc(S(N)(=O)=O)cc3)nc(NC(=O)c3ccccc3)c2c1C`, 0.48% (inactive).
The value for `Cc1ccc(-c2nn(-c3ccccc3)cc2C(=O)NC2CCC(O)CC2)cc1` (stereo unspecified) was 0.66% (inactive); that for `CNC[C@H](CC1CCCCC1)NC[C@H](NCCC1CCCC1)[C@H](C)O` was 3.53% (inactive).
For `Fc1ccc(NC(=S)N2CCc3[nH]c4ccccc4c3C2)cc1`, the activation was 4.05% (inactive).
The value for `COCCNC(=O)NC(=O)COC(=O)C1(c2ccc(Cl)cc2)CC1` was -1.47% (inactive); that for `CC(Oc1cccc(Cl)c1)C(=O)Nc1ccc(S(=O)(=O)Nc2ncccn2)cc1` (stereo unspecified) was 1.17% (inactive).
The result for `Cc1cccc(OCCC(=O)Nc2cc(S(=O)(=O)N3CCCCC3)ccc2N2CCOCC2)c1` reads -0.97% (inactive).
Take `COc1ccc(NS(=O)(=O)c2ccc(NC(=S)NC(=O)CC(C)C)cc2)cc1`: the activation was 22.5% (active).
The result for `O=C(NCC1CCN(Cc2ccccc2Cl)CC1)Nc1cccc(Cl)c1` reads 4.22% (inactive); that for `O=C(CSc1nc2[nH]ncc2c(=O)[nH]1)Nc1ccc(F)cc1`, 0.71% (inactive).
For the compound `O=C(/C=C/c1ccc2c(c1)OCCO2)c1ccc(O)cc1`, the activation was 1.57% (inactive).
As for `CCOC(=O)N1CCN(C(=O)C2CC(c3ccc(F)cc3)=NO2)CC1` (stereo unspecified), the activation is 0.22% (inactive).
With `CC1(C)CC[C@@]2(C(=O)O)C(C1)C1=CCC3[C@@]4(C)CC[C@H](O)C(C)(C)C4CC[C@@]3(C)[C@]1(C)C[C@H]2O` (stereo partly specified), the activation is 30.7% (active).
The result for `CCCCCCCCCCCCC(NC(C)=O)(C(=O)OCC)C(=O)OCC` reads 1.74% (inactive); that for `CC1(C)CC[C@]2(C(=O)O)CC[C@]3(C)C(=CCC4[C@@]5(C)CC[C@H](O)C(C)(C)C5[C@H](O)C[C@]43C)[C@@H]2C1` (stereo partly specified), 2.18% (inactive).
The value for `O=C(NCCC1CCCCN1S(=O)(=O)c1ccc(Cl)cc1)C(=O)NCc1ccco1` (stereo unspecified) was -1.1% (inactive); that for `O=C(NCc1ccco1)/C(=C/c1cccc([N+](=O)[O-])c1)NC(=O)c1ccco1` was -0.34% (inactive); that for `CCCCCN(C(=O)CCC(=O)OCC(=O)NCc1ccc(OC)cc1)c1c(N)n(CCCC)c(=O)[nH]c1=O` was -0.95% (inactive).
As for `CCOC(=O)CC1C(=O)NCCN1c1nc2c(C)cccn2c(=O)c1/C=C1\SC(=S)N(C(C)CC)C1=O` (stereo unspecified), the activation was 23.3% (active).
The value for `CCOC(=O)C1=C(NC(=S)NC(=O)c2ccccc2)c2ccccc2CC1(C)C` was 25.1% (active); that for `COc1ccccc1CNS(=O)(=O)c1cc2c3c(c1)CCC(=O)N3CCC2` was 2.19% (inactive); that for `Brc1ccc(C2=CC(c3ccco3)n3ncnc3N2)cc1` (stereo unspecified) was 16.4% (inactive).
For `Cc1nn(C)cc1N1C(=O)c2cccc3c(N)ccc(c23)C1=O`, the activation is 70.2% (active).
The result for `COC(=O)c1ccc(OCC(O)CN(CCO)CC(O)Cn2ccc3ccccc32)cc1` (stereo unspecified) reads 3.04% (inactive).
The result for `C=CCSc1nc2c(c(=O)[nH]c(=O)n2C)n1Cc1ccccc1` reads -0.23% (inactive).
The result for `O=C(NCc1ccccc1Cl)C1CCN(c2ncnc3c2nc2n3CCCCC2)CC1` reads 0.32% (inactive).
With `Cc1ccccc1N1CC(C(=O)Nc2ccc(S(=O)(=O)N3CCCC3)cc2)CC1=O` (stereo unspecified), the activation is 1.72% (inactive).
For the compound `CCn1cc(CCC(=O)NCc2ccc(F)cc2)c2ccccc21`, the activation is -1.14% (inactive).
The result for `CCOc1ccc(Cn2nnc(C(=O)NCc3ccccc3)c2N)cc1` reads 32% (active); that for `CC1(C)C2CC[C@]3(C)C(CC=C4[C@@H]5C[C@@](C)(CO)CC[C@]5(C(=O)O)CC[C@]43C)[C@@]2(C)CC[C@@H]1O` (stereo partly specified), 0.42% (inactive); that for `Cc1nn(Cc2ccccc2)c(C)c1CNC(=O)c1ccc(F)c(S(=O)(=O)N2CCOCC2)c1`, 3.05% (inactive).
The result for `CCC(C(=O)Nc1ccc2c(c1)OCCO2)c1ccccc1` (stereo unspecified) reads 0.44% (inactive).
The value for `O=C(NC(Nc1nc2ccc([N+](=O)[O-])cc2s1)(C(F)(F)F)C(F)(F)F)c1ccccc1` was 20% (active); that for `CC(O)CNCCOc1cccc(Oc2ccccc2)c1` (stereo unspecified) was 2.15% (inactive); that for `CCNC(=S)NNC(=O)Cc1ccccc1` was 1.03% (inactive).
On to `Cc1cccc(NC(=S)NCCc2ccc(Cl)cc2)c1C`, for which the activation is -1.48% (inactive).
`Cc1nc(-c2ccc(Cl)cc2)sc1C1(C)CC(c2ccccc2F)=NO1` (stereo unspecified): the activation is -0.58% (inactive).
The result for `COc1ccc(S(=O)(=O)N(C)CC(=O)N2CCCC2)cc1` reads 1.27% (inactive); that for `CN(C)S(=O)(=O)c1ccc(Oc2ccc(S(=O)(=O)N(C)C)cc2)cc1`, 23.4% (active); that for `CN(c1ccccc1)c1ccc(/C=c2\s/c(=C(/C#N)C(=O)C(C)(C)C)n(Cc3ccco3)c2=O)cc1`, 20.3% (active).
As to `CC(C)(C)NCC(O)COc1cccc2[nH]c(=O)[nH]c12` (stereo unspecified), the activation was -0.01% (inactive).
The result for `COc1ccc(N2CCN(C(=O)[C@@H](NC(=O)c3cc(OC)cc(OC)c3)C(C)C)CC2)cc1` reads -0.71% (inactive).
The value for `CCc1nn(CCCC(=O)NC(C)c2ccccc2)c(=O)c2cc3occc3n12` (stereo unspecified) was -0.99% (inactive); that for `CCc1ccc(-c2nn(-c3ccccc3C)cc2C(=O)N2CCN(C3CCS(=O)(=O)C3)CC2)cc1` (stereo unspecified) was 2.09% (inactive); that for `CC1=CC(=C(C#N)c2nc3ccccc3s2)C=C(C)N1c1ccc(F)cc1F` was 0.27% (inactive).
As for `COc1ccc(NS(=O)(=O)c2ccc(Oc3c(C#N)cccc3C#N)cc2)cc1`, the activation is 21.2% (active).
Consider `COC(=O)Cc1ccc(NC(=S)NCc2ccc(Cl)cc2)cc1`, for which the activation was 7.5% (inactive).
The result for `COc1ccc(CNC(=O)CCC(=O)Nc2nnc(C(C)C)s2)cc1` reads -0.01% (inactive).
The result for `CCN(CC)CCC(c1cc(OC)c(OC)c(OC)c1)c1c(OC)cc(OC)c2c(-c3ccccc3)cc(=O)oc12` (stereo unspecified) reads 2.08% (inactive).
The result for `COc1ccc(OC)c(C(C)NC(=S)Nc2ccc(S(=O)(=O)Nc3ncccn3)cc2)c1` (stereo unspecified) reads -0.31% (inactive).
Turning to `O=C(NNC(=S)NC(=O)c1cn(-c2ccccc2)nc1-c1ccccc1)c1ccncc1`, the activation is 21.2% (active).
The value for `COC(=O)CN(c1nc(C)c(Cl)c(OC)n1)S(=O)(=O)c1ccc(C)cc1` was -1.64% (inactive).
The result for `O=C(O)CCn1c(O)c(C=C2N=c3ccccc3=N2)sc1=S` reads 0.13% (inactive).
With `CCC(C(=O)Nc1ccc(C(C)C)cc1)c1ccccc1` (stereo unspecified), the activation is 41.5% (active).
The value for `c1ccc2c(CCN3CCNC[C@H]3Cc3cccc4ccccc34)cccc2c1` was 8.2% (inactive); that for `Cc1ccc(-n2ncc3c(Nc4cccc(C(=O)O)c4)ncnc32)cc1` was -1.04% (inactive); that for `CC(C)(C)c1ccc(/C=C/C(=O)Nc2ncccn2)cc1` was -1.37% (inactive).
The result for `COc1ccc(NC(=O)Cn2nnc(C(=O)NCCc3ccc(OC)c(OC)c3)c2N)cc1` reads -0.34% (inactive).
The result for `CC1=CC2=NC(=O)/C(=C/c3coc4ccccc4c3=O)C(=N)N2O1` reads 30.4% (active); that for `Cc1ccc(-c2cc(C(=O)NN)n[nH]2)o1`, -1.85% (inactive).
As for `O=C(Cc1ccc(Cl)cc1)NC(=S)Nc1ccccc1O`, the activation was 55.4% (active).

The values are drawn from PubChem BioAssay AID2435 (The Scripps Research Institute Molecular Screening Center, 2010).
